In PubChem BioAssay (NCATS):
Inconclusive results are not listed. Active and inactive are the calls of the source. Calls follow the shape of the dose curve; as a rule, active = well fitted inhibition curve with a large enough effect; inconclusive = small, poorly fitted or top-dose-only effect; inactive = flat fitted curve, though single readings scatter.

How the values were obtained:
Experiment in all cases: qHTS profiling for inhibitors of Plasmodium falciparum proliferation (AID 504749); also: nearly all actives have a fitted effect of over 60% in size
Conditions in all cases: P. falciparum in erythrocytes, SYBR Green DNA, 72 h; series mostly up to 28.7 µM
CP262 = system: CP262
Summary of the method: (§1)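 Readout was DNA-dye fluorescence from lysed cultures, ex 485/em 535 nm. Parasitized red cells had grown 72 h with compound; data scaled between 0.29 uM artemisinin and DMSO wells and corrected using vehicle-only plates.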

CP265 = system: CP265
Summary of the method: as §1

CP266 = system: CP266
Summary of the method: as §1

CP268 = system: CP268
Summary of the method: as §1

CP269 = system: CP269
Summary of the method: as §1

CP286 = system: CP286
Summary of the method: as §1

CP291 = system: CP291
Summary of the method: as §1

CP297 = system: CP297
Summary of the method: as §1

CP305 = system: CP305
Summary of the method: as §1

CP315 = system: CP315
Summary of the method: as §1

CP325 = system: CP325
Summary of the method: as §1

CP329 = system: CP329
Summary of the method: as §1

CP335 = system: CP335
Summary of the method: as §1

DFO2036 = system: DFO2036
Summary of the method: as §1

DIV14 = system: DIV14
Summary of the method: as §1

DIV17 = system: DIV17
Summary of the method: as §1

DIV30 = system: DIV30
Summary of the method: as §1

Dd2 = system: Dd2
Summary of the method: as §1

ECU = system: ECU
Summary of the method: as §1

FAB9 = system: FAB9
Summary of the method: as §1

GB4 = system: GB4
Summary of the method: as §1

HB3 = system: HB3
Summary of the method: as §1

ICS = system: ICS
Summary of the method: as §1

JCK = system: JCK
Summary of the method: as §1

N140 = system: N140
Summary of the method: as §1

P93_24 = system: P93_24
Summary of the method: as §1

P94_40 = system: P94_40
Summary of the method: as §1

PAD = system: PAD
Summary of the method: as §1

PC15 = system: PC15
Summary of the method: as §1

PC26 = system: PC26
Summary of the method: as §1

PC49 = system: PC49
Summary of the method: as §1

SC27B = system: SC27B
Summary of the method: as §1

TAB109 = system: TAB109
Summary of the method: as §1

TAB113 = system: TAB113
Summary of the method: as §1

TAB165 = system: TAB165
Summary of the method: as §1

Measured: Potency

CN1[C@@H]2CC(OC(=O)[C@@H](CO)c3ccccc3)C[C@@H]1[C@H]1O[C@H]12 (stereo not given in full)
inactive: CP262 | CP265 | CP266 | CP268 | CP269 | CP286 | CP291 | CP297 | CP305 | CP315 | CP325 | CP329 | CP335 | DFO2036 | DIV14 | DIV17 | DIV30 | Dd2 | ECU | FAB9 | GB4 | HB3 | ICS | JCK | N140 | P93_24 | P94_40 | PAD | PC15 | PC26 | PC49 | SC27B | TAB109 | TAB113 | TAB165
